Eleven molecules from PubChem BioAssay (EPA / NIEHS) can be followed below.

Results filed as inconclusive are left out. Some compounds were tested as several samples or in several runs, with calls that do not always agree. Calls of active or inactive are those of the source. Rule for the calls, unless noted: active = hit-call score of the fitted dose curve at least 0.9, where 1 is the maximum; inactive = score below 0.9.

The nature of assay [1]: BSK_3C_SRB: Viability Assessment in the BioMAP Diversity Plus: 3C Assay (AID 2283023).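 Note: cells read 24 h after compound dosing; fitted both ways against DMSO so a hit may be signal rise or drop.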 Particulars: primary human endothelial cells (HUVEC). A digest of the protocol:
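Cells were dosed with chemical, cultured 24 h, fixed with 10% TCA, stained with 0.1% SRB and read at 560 nm. Human umbilical vein endothelium was used; DMSO served as negative control and baseline.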

Read-out in assay [2]: Matrix Metallopeptidase 1 (MMP1), MMP1 (gene 4312)
Put plainly: BSK_BE3C_MMP1: BioMAP Diversity Plus: BE3C Assay for Matrix Metallopeptidase 1 (MMP1) Biomarker Activity (AID 2283024). Particulars: primary human bronchial epithelial cells; actives raise or lower the signal. A digest of the protocol: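 Human primary bronchial epithelial cells (BE3C system) dosed for 24 h; MMP-1 quantified by ELISA. Bidirectional fit against DMSO; cytotoxicity tracked in parallel cultures by SRB total-protein staining.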

Read-out in assay [3]: Pselectin, SELP (gene 6403)
Put plainly: BSK_4H_Pselectin: BioMAP Diversity Plus: 4H Assay for Pselectin Biomarker Activity (AID 2283026). Particulars: primary human endothelial cells (HUVEC); actives raise or lower the signal. A digest of the protocol:
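Primary human umbilical vein endothelial cells were treated 24 h, and cell-surface P-selectin was then quantified by ELISA. Bidirectional fit versus DMSO; cytotoxicity checked in parallel cultures by SRB total-protein staining.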

Assay [4] in a line: BSK_4H_SRB: Viability Assessment in the BioMAP Diversity Plus: 4H Assay (AID 2283027).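 For AC50: curves fitted both ways versus DMSO so AC50 may be loss or gain.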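 Note: cells exposed to compound for 24 h before staining.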 Particulars: primary human endothelial cells (HUVEC). A digest of the protocol: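 Absorbance at 560 nm of SRB-stained total protein served as the viability read-out in confluent primary human umbilical vein endothelium 24 h after chemical treatment. Curves were fitted bidirectionally against DMSO as negative control.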

A short description of assay [5]: BSK_BE3C_SRB: Viability Assessment in the BioMAP Diversity Plus: BE3C Assay (AID 2283028). Particulars: primary human bronchial epithelial cells. A digest of the protocol: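 Overt cytotoxicity was assessed as total protein in confluent human primary bronchial epithelial cultures 24 h after chemical addition, using 0.1% sulforhodamine B staining read at 560 nm.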

Read-out in assay [6]: Thrombomodulin, THBD (gene 7056)
The assay can be described thus: BSK_3C_Thrombomodulin: BioMAP Diversity Plus: 3C Assay for Thrombomodulin Biomarker Activity (AID 2283029). Particulars: primary human endothelial cells (HUVEC); actives raise or lower the signal. A digest of the protocol: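 Human umbilical vein endothelial cells were exposed to chemicals for 24 h; cell-surface thrombomodulin quantified by ELISA, with bidirectional fitting against DMSO baseline.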

Read-out in assay [7]: Urokinase-type plasminogen activator receptor (uPAR), PLAUR (gene 5329)
Put plainly: BSK_4H_uPAR: BioMAP Diversity Plus: 4H Assay for Urokinase-type plasminogen activator receptor (uPAR) Biomarker Activity (AID 2283030). Particulars: primary human endothelial cells (HUVEC); actives raise or lower the signal. A digest of the protocol: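 Chemicals are dosed onto human vascular endothelial primary cells (umbilical vein). After 24 h, uPAR is read by ELISA. Gain or loss of signal is fitted relative to DMSO.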

Read-out in assay [8]: Vascular endothelial growth factor receptor 2 (Homo sapiens) (UniProt P35968)
Put plainly: BSK_4H_VEGFRII: BioMAP Diversity Plus: 4H Assay for Vascular endothelial growth factor receptor 2 (VEGFR2) Biomarker Activity (AID 2283031).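 For AC50: cell-surface VEGFR2 protein level quantified by ELISA.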 Particulars: primary human endothelial cells (HUVEC); actives raise or lower the signal. A digest of the protocol:
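VEGFRII levels on human vascular endothelial primary cells were determined by ELISA at 24 hours post-dosing, with gain- or loss-of-signal fitted against DMSO controls.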

Assay [9] can be described thus: BSK_3C_Vis: BioMAP Diversity Plus: 3C Assay for Morphology Visualization (AID 2283025).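 For AC50: light microscopy image of cell morphology used as background control.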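 Note: fitted both ways so gain or loss versus DMSO counts.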 Particulars: primary human endothelial cells (HUVEC). A digest of the protocol:
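Human umbilical vein endothelial cell morphology was inspected by light microscopy 24 h after chemical dosing; scored bidirectionally relative to DMSO.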

In assay [10] the target is human Vitamin D Receptor (VDR), VDR (gene 7421) (UniProt P11473). Put plainly: ATG_VDR_TRANS: Attagene TRANS-FACTORIAL HepG2 Assay for human Vitamin D Receptor (VDR) (AID 2283022; active = hit-call score of the fitted dose curve at least 0.9, where 1 is the maximum). A digest of the protocol: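 Fluorescence of labelled reporter cDNA fragments, resolved by capillary electrophoresis, gives mRNA induction after 24 h treatment of HepG2 cells carrying transfected Gal4-fusion reporter units. Activity is fitted in the positive direction with DMSO as baseline.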
Chain of human Vitamin D Receptor (VDR), VDR (gene 7421) (P11473 whole entry, looked up, the tested form may be a part): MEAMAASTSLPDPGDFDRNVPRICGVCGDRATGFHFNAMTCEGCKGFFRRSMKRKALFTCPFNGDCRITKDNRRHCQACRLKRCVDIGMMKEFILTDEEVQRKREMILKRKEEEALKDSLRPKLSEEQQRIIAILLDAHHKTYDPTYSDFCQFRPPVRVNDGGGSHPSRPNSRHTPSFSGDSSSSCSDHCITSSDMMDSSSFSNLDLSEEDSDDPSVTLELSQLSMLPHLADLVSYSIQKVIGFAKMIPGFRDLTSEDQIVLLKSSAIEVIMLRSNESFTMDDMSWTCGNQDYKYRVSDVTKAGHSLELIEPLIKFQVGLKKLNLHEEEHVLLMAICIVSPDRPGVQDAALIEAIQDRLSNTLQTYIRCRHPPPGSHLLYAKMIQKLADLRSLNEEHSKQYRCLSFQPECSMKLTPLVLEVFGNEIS

Turning to `O=C(c1ccc(O)cc1)c1ccc(O)cc1O`, the outcome in assay [1], in assay [2], in assay [3], in assay [4], in assay [5] and in assay [6] was inactive. Besides, the outcome in assay [7] and in assay [8] was inactive. In addition, the AC50 in [2] was 12.9 µM (active); in assay [7], 9.72 µM (active).

As to `O=Nc1ccc(O)cc1`, the result in [1], in [2], in assay [9], in assay [3], in assay [4] and in assay [5] was inactive. Further, the result in assay [6], in assay [7] and in [8] was inactive.

As to `CCCCC(CC)COCC1CO1` (centres undefined), the outcome in assay [1], in [2], in [3], in assay [4], in [5] and in assay [6] was inactive. Moreover, the outcome in [7] and in assay [8] was inactive.

On to `C=CCOCC(O)CCl` (centres undefined), for which the outcome in assay [1], in assay [2], in assay [9], in assay [3], in [4] and in assay [5] was inactive. The outcome in assay [6], in assay [7] and in [8] was inactive.

Take `CC(C)(c1cc(Br)c(OCCO)c(Br)c1)c1cc(Br)c(OCCO)c(Br)c1`: the result in [10] and in assay [5] was inactive. For the same molecule, the AC50 in assay [1] was 19.3 µM (active); in assay [2], 0.911 µM (active); in assay [3], 8.19 µM (active); in assay [4], 16.2 µM (active); in assay [6], 28.6 µM (active); in assay [7], 11.7 µM (active). Also, the AC50 in [8] was 9.45 µM (active).

Regarding `CCCCC(CC)COC(=O)c1ccccc1O` (centres undefined), the molecule was called inactive in assay [10], in assay [2], in assay [5], in assay [6] and in assay [7]. Further, the AC50 in [1] is 15.7 µM (active); in assay [9], 19.9 µM (active); in assay [3] it was 16.2 µM (active); in assay [4], 18.2 µM (active); in assay [8] it was 18.8 µM (active).

On to `CCCCC/C=C\C/C=C\CCCCCCCC(=O)OC`, for which the result in [1], in assay [2], in assay [5], in assay [6], in [7] and in assay [8] was inactive. For the same molecule, the AC50 in assay [9] is 37.5 µM (active); in [3], 20 µM (active); in [4] it was 20 µM (active).

Consider `CN1C(=O)N(C)C(O)C1O` (centres undefined), for which the result in [1], in assay [2], in [3], in [4], in assay [5] and in assay [6] was inactive. For the same molecule, the result in [7] and in [8] was inactive.

For `N#[N+]c1ccc2c(S(=O)(=O)[O-])cccc2c1O`, the result in assay [10], in assay [1], in assay [2], in assay [9], in assay [3] and in [4] was inactive. The result in assay [5], in [6], in assay [7] and in assay [8] was inactive.

Take `O=C(Nc1ccccc1SSc1ccccc1NC(=O)c1ccccc1)c1ccccc1`: the outcome in assay [1], in assay [2], in assay [3], in [4], in [5] and in assay [7] was inactive. In addition, the outcome in [8] was inactive. Also, the AC50 is 14.1 µM (active) in [9] and 5.7 µM (active) in assay [6].

Consider `C=C[Si](OC(C)=O)(OC(C)=O)OC(C)=O`, for which the outcome in assay [1], in assay [2], in assay [3], in assay [4], in assay [5] and in assay [6] was inactive. For the same molecule, the outcome in [7] and in assay [8] was inactive.
